PubChem BioAssay AID2732 (Emory University Molecular Libraries Screening Center, 2010)
The whole screen tested about 220,000 compounds, of which about 8,200 (3.7%) were called active. This excerpt belongs to a sample that is enriched for actives. Values without a mark were called inactive.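 Rule for the calls: active = compounds that reduced the stress-induced luciferase reporter signal by more than about 70% of percent inhibition (limit read from the data); inactive = the rest.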

Assay: blockers of ER-stress CHOP reporter expression – cell-based, unfolded protein response, luciferase reporter, primary screen (AID 2732);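 note: 0% = tunicamycin plus vehicle and 100% = wells without tunicamycin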
Conditions: CHO-K1 CHOP-promoter luciferase, tunicamycin-induced, 15-18 h; at 10 µM; active compounds read high

First: CCN(CC)C(=O)CSC(Nc1cccc(F)c1)=C(C#N)C#N
Second: Cc1ccc(SCC(=O)Nc2ncc(C)s2)cc1
The inhibition of the first is lower: -25.7% for the first, 4.03% for the second.

Going from O=[N+]([O-])c1cc(Br)c(O)c(/C=N/Nc2nc3ccccc3s2)c1 to O=C(Nc1nc2ccc([N+](=O)[O-])cc2s1)c1ccncc1, the inhibition falls from 17.5% to -12.2%.

Compared with COc1cccc(/C=N/Nc2ncc(C(F)(F)F)cc2Cl)c1O, Cc1nnsc1C(=O)N/N=C/c1ccccc1Cl is lower in inhibition: 46.9% for the first, -17.2% for the second.

First: CCOc1c(Nc2cccc(Cl)c2)c(=O)c1=O
Second: CCOC(=O)c1nnn2c3ccccc3c(=O)n(C)c12
The inhibition of the first is higher: 18.3% for the first, 8.91% for the second.

First: O=S(=O)([N-]c1nc2ccccc2nc1-[n+]1ccc(Cc2ccccc2)cc1)c1ccc(Br)s1
Second: O=S(=O)(c1ccccc1)c1nc(-c2ccccc2F)oc1NCc1cccnc1
The inhibition of the first is higher: 21.4% for the first, 4.16% for the second.

Compared with O=C(NCc1cccnc1)c1ccc(CS(=O)(=O)c2ccc(Br)cc2)o1, COc1ccc(/C=N/NS(=O)(=O)c2ccc(NC(C)=O)cc2)cc1 is lower in inhibition: 61.7% for the first, 1.32% for the second.

First: O=C(Nc1ccc(Cl)cc1)Nc1ccc(C(=O)N2CCOCC2)cc1
Second: O=C(COC(=O)CCc1nc2ccccc2c(=O)[nH]1)Nc1ccc(N2CCOCC2)cc1
The inhibition of the first is higher: 33.4% for the first, 12.7% for the second.

Going from O=C(Nc1ccc2c(c1)OCCO2)c1ccoc1 to O=S(=O)(c1ccc2c(c1)OCCO2)N1CCc2ccccc21, the inhibition rises from 0.05% to 32.4%.

Going from COc1ccccc1/C=C/C=N/NC(=O)CN1CCN(Cc2ccccc2)CC1 to Cc1ccccc1OCC(O)CN1CCN(c2ccccn2)CC1 (configuration not stated), the inhibition falls from 24.4% to 15.9%.

Going from Cc1cc2nc3c(=O)n(Cc4ccccc4)c(=O)[nH]c3nc2cc1N to CCC1=NN2C(=N)/C(=C/c3cc(C)n(-c4ccccc4)c3C)C(=O)N=C2S1, the inhibition falls from 3.92% to -8.4%.

Compared with COC(=O)C(NC(=O)c1ccc(OC)cc1)(Nc1ncc(S(=O)(=O)c2ccc([N+](=O)[O-])cc2)s1)C(F)(F)F (configuration not stated), CCOC(=O)c1ccccc1NS(=O)(=O)c1ccc(OC)cc1 is higher in inhibition: -14.3% for the first, 9.25% for the second.

Going from CNC(=O)c1ccsc1NC(=O)c1ccc(S(=O)(=O)N2CCc3ccccc32)cc1 to CCn1c(=O)c(=O)n(CC)c2cc(S(=O)(=O)N3CCc4ccccc43)ccc21, the inhibition falls from 37.3% to 35%.

First: CS(=O)(=O)c1ccc2nc(NC(=O)c3ccc(N4CCCC4=O)cc3)sc2c1
Second: CC(=O)c1sc(NC(=O)c2ccc(C)cc2)nc1C
The inhibition of the first is lower: -17% for the first, -2.78% for the second.

First: Cc1nc(C(=O)Nc2ccc(Cl)cc2)sc1C1(C)CC(c2ccccc2)=NO1 (configuration not stated)
Second: COc1cccc(CC(=O)Nc2ccc(-c3csc(C)n3)cc2)c1
The inhibition of the first is higher: 19.7% for the first, 7.07% for the second.

Compared with COc1ccc(CCNCC(O)Cn2ccc3ccccc32)cc1OC (configuration not stated), COCCNC(=O)CCCn1c(=O)c2ccccc2n(Cc2cccc([N+](=O)[O-])c2)c1=O is lower in inhibition: 7.33% for the first, -6.2% for the second.

First: CC(C)CCn1c(CN(C)Cc2ccccc2)nc2c1c(=O)n(C)c(=O)n2C
Second: COCCn1c(CN(Cc2ccccc2)Cc2ccccc2)nc2c1c(=O)n(C)c(=O)n2C
The inhibition of the first is lower: 16% for the first, 63.3% for the second.

First: S=C(NNC(=S)NC1CC2CCC1C2)NC1CC2C=CC1C2 (configuration not stated)
Second: O=C(Nc1cccc(S(=O)(=O)NC2=NCCC2)c1)C1CCCCC1
The inhibition of the first is higher: 12.8% for the first, 3.64% for the second.

First: Cc1cc(C)nc(NC(=O)/C=C/c2ccc(Cl)cc2)n1
Second: CC(=O)Nc1ccc(/C=C/C(=O)c2ccccc2)cc1
The inhibition of the first is higher: 8.16% for the first, -42% for the second.

Compared with CCCCOC(=O)c1[nH]c(C)c(C(=O)OC)c1C, CCOC(=O)Cn1c(N)c(C(=O)OC)sc1=S is higher in inhibition: -2.34% for the first, 25.2% for the second.

First: Cn1c(S(=O)(=O)O)nc2ccccc21
Second: CN(C)C(=O)c1coc2nc3ccccc3nc12
The inhibition of the first is lower: 10.4% for the first, 20.5% for the second.

First: COc1ccccc1-c1c(C#N)c(N)nc2c1CCC2
Second: CCC(=O)N1CCCc2ccccc21
The inhibition of the first is higher: -1.63% for the first, -4.19% for the second.

First: O=c1[nH]c2cccnc2n1-c1ccc([N+](=O)[O-])cc1
Second: O=C(Nc1nnc(SCc2c(Cl)cccc2Cl)s1)c1cccc([N+](=O)[O-])c1
The inhibition of the first is lower: 16.2% for the first, 30.6% for the second.

Going from OCC1(Cc2ccccc2C(F)(F)F)CCN(Cc2ccncc2)CC1 to FC(F)(F)Oc1ccc(-c2cn3cccnc3n2)cc1, the inhibition rises from 1.13% to 2.48%.

First: C=CCn1c(SCc2nnc(-c3ccccc3)o2)nnc1C(O)c1ccccc1 (configuration not stated)
Second: OC(c1nnc(-c2ccccc2)o1)c1cccs1 (configuration not stated)
The inhibition of the first is higher: 14% for the first, -26.1% for the second.

Going from O=C1C2C3C=CC(C3)C2C(=O)N1c1ccc(S(=O)(=O)Nc2nccs2)cc1 (configuration not stated) to CN(C)S(=O)(=O)c1ccc(NC(=O)COC(=O)Cn2[nH]c(=O)c3ccccc3c2=O)cc1, the inhibition falls from 15.9% to 0.58%.

First: CCOC(=O)c1sc(=S)n(-c2cccc(OC)c2)c1N
Second: CCOC(=O)c1c(-c2ccc(C)cc2)csc1/N=C(\C)C1=C(O)c2ccccc2C1=O
The inhibition of the first is higher: 7.44% for the first, 3.26% for the second.

Compared with Fc1ccccc1/C=N/n1c(-c2cccnc2)n[nH]c1=S, CNC(=S)NNC(=O)c1oc2nc(-c3ccccc3)cc(-c3ccco3)c2c1N is lower in inhibition: 6.74% for the first, -27.7% for the second.

Compared with CCOC(=O)C(=CNNc1ccsc1C(=O)OC)C(=O)OCC, COCCn1c(SCC(=O)Nc2cc(OC)ccc2OC)nc2c(c1=O)SC(C)C2 (configuration not stated) is lower in inhibition: 8.45% for the first, -5.89% for the second.

Going from Cc1cccc(C)c1OCC(O)CN1CCCCC1 (configuration not stated) to CCCCCCCC(=O)OC(CN1CCCCCC1)CN1CCCC1=O (configuration not stated), the inhibition falls from 10.2% to 4.3%.

Compared with CC(C)(C)n1nnnc1C(c1ccc(F)cc1)N1CCN(Cc2ccc3c(c2)OCO3)CC1 (configuration not stated), Cc1cc(C)c2[nH]c(=O)c(C(c3nnnn3Cc3ccc4c(c3)OCO4)N3CCCC3)cc2c1 (configuration not stated) is lower in inhibition: 16.3% for the first, -5.25% for the second.

Compared with N#CNC1=NCN(CCc2ccccc2)CN1, CCCN1CNC(=S)N(CCc2ccccc2)C1 is higher in inhibition: -32.6% for the first, 1.62% for the second.

First: CCCCNC(=O)CCn1c(=S)[nH]c2cc3c(cc2c1=O)OCO3
Second: Cc1cccc2c1-c1sc(C(=O)NCCCN3CCc4ccccc4C3)cc1CO2
The inhibition of the first is higher: 55% for the first, 35.6% for the second.

Compared with Cc1ccc(-c2c[n+](=O)c3c(n2[O-])CCC3)cc1, CN(C)c1cc(-c2ccc(F)cc2)oc(=O)c1Cl is lower in inhibition: 17.5% for the first, 12.7% for the second.

Compared with Cc1ccc(NS(=O)(=O)c2ccc(N/N=C/c3ccccc3OCC(=O)O)c([N+](=O)[O-])c2)c(C)c1, O=C(Nc1ccc(N2CCN(C(=O)c3ccccc3)CC2)c(Cl)c1)c1ncn[nH]1 is higher in inhibition: -8.85% for the first, 37.5% for the second.

Compared with C[C@H](NC(=O)OC(C)(C)C)c1nnc(SCC(N)=O)o1, CC(C)Sc1nnc([C@H](Cc2ccccc2)NC(=O)OC(C)(C)C)o1 is lower in inhibition: 26.6% for the first, 11.1% for the second.

Compared with CC(C)C(=O)N1CCC2(CC1)Oc1ccc(F)cc1C(=O)C21CC(c2ccccc2)=NO1 (configuration not stated), CCN1/C(=C/C(=S)Nc2ccccc2)Sc2ccccc21 is lower in inhibition: 19.9% for the first, -10.3% for the second.

Going from Cc1ccsc1/C=N/Nc1ccc(Cl)nn1 to Cc1ccc(C(=O)Nc2nnc(-c3cccs3)s2)cc1C, the inhibition falls from 65.5% to 48.9%.

First: CCC(=O)/C=C1\Sc2ccccc2N1CC
Second: CC(C)(C)NC(=O)/C(=C/c1cccnc1)NC(=O)c1ccco1
The inhibition of the first is higher: 14.1% for the first, 12.6% for the second.

Going from Cc1cnc(NC(=O)CSc2nnc(C)s2)s1 to Cc1ccc(-c2cc(C(=O)NN)n[nH]2)o1, the inhibition falls from 22.4% to 2.15%.

In the case of Oc1c(Br)cccc1/C=N/Nc1c(F)c(F)c(F)c(F)c1F, the inhibition is reported as 89.8% (active).
With O=S(=O)(c1ccc(Br)cc1)c1nc(-c2ccccc2)oc1NCc1cccnc1 the inhibition was 72.4% (active).
In the case of CSc1nc2ccc(S(=O)(=O)N3CCc4ccccc43)cc2s1, the inhibition is reported as 71% (active).
With O=C(Nc1nc2ccc([N+](=O)[O-])cc2s1)c1ccc(S(=O)(=O)N2CCCc3ccccc32)cc1 the inhibition was 80.6% (active).
With O=C(NC(Nc1nc2ccc([N+](=O)[O-])cc2s1)(C(F)(F)F)C(F)(F)F)c1ccccc1 the inhibition was 106% (active).
In the case of CC(C)Cn1c(CN(Cc2ccccc2)Cc2ccccc2)nc2c1c(=O)n(C)c(=O)n2C, the inhibition is reported as 95% (active).
For COC(=O)c1c(C)[nH]c(C(=O)/C=C/c2ccc(Cl)cc2)c1C, the inhibition was 85% (active).
With CCCN(CCC)c1ccc(C(O)c2nnc(-c3ccccc3)o2)cc1 (configuration not stated) the inhibition was 91.7% (active).
For CCOC(=O)c1sc(=S)n2c1[nH]c(=O)c1ccc(C(=O)OC)cc12, the inhibition was 90.7% (active).
For Cc1ccc(OCC(O)CN2CCN(CC(O)COc3ccc(C)cc3Cl)CC2)c(Cl)c1 (configuration not stated), the inhibition was 93.5% (active).
In the case of Fc1ccccc1C(c1nnnn1Cc1ccc2c(c1)OCO2)N1CCN(Cc2ccccc2)CC1 (configuration not stated), the inhibition is reported as 97.9% (active).
In the case of c1ccc(CCN2CN=C(Nc3nc4ccccc4o3)NC2)cc1, the inhibition is reported as 94.3% (active).
With CCCCNC(=O)CCn1c(=O)c2ccccc2n(Cc2cc(C)ccc2C)c1=O the inhibition was 86.5% (active).
In the case of C[C@@H](NC(=O)OC(C)(C)C)c1nnc(S(=O)(=O)Cc2ccccc2)o1, the inhibition is reported as 86.2% (active).
In the case of CCOC(=O)C1=C(c2ccc(OC)cc2)C(=O)c2ccccc2C1=O, the inhibition is reported as 102% (active).
In the case of CCN1/C(=C\c2ccc3ccccc3[n+]2CC)Sc2cc(C)ccc21, the inhibition is reported as 87.5% (active).
For CCN1/C(=C/c2ccc3ccc(C)cc3[n+]2CC)Sc2ccccc21, the inhibition was 73% (active).
With Cc1cnc(NC(=O)CSc2c(Cl)cccc2Cl)s1 the inhibition was 74.4% (active).
With N#Cc1ccc(C(=O)Nc2nc(-c3cccs3)c(C(=O)C(F)(F)F)s2)cc1 the inhibition was 74.7% (active).
